Source: PubChem
An excerpt weighted towards active compounds, which were near 7.6% of everything screened.
NS3h inh CB: HCV NS3 helicase inhibitors, primary screen, biochemical, fluorescence polarization, ChemBridge library | Hepatitis C virus NS3 helicase | NS3h Cy5-dT15 DNA binding | inhibition, % at 100 µM | actives 1.6% (n = 16,000) | AID 687043, 2013;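 active = inhibition above the average over every tested compound plus 3 SD, cut at about 40% in these data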
Cy5 interf NS3h: Cy5 fluorescence quenchers or enhancers, artefact control for HCV NS3 helicase inhibitor project, biochemical, ChemBridge library, Cy5 readout. fluorescence interference ratio at 100 µM. Cy5-dT15 DNA with NS3h, fluorescence interference; actives lie on both sides; signal over control mean, under 1 quenches. AID 720488, 2013. actives 6% (n = 16,000);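 active = compound fluorescence over control fluorescence at most 0.8, a quencher, or at least a set upper limit, an enhancer; inactive = ratio between 0.8 and the set upper limit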
A number is an active result; n = inactive.

SMILES | NS3h inh CB | Cy5 interf NS3h
O=C1CC(c2ccccc2Br)c2c(ccc3ccccc23)N1 (stereo unspecified) | n | n
CC(C)(C)c1ccc(S(=O)(=O)Nc2cc(Cl)ccc2Cl)cc1 | n | n
NC(=O)Cn1cc(/C=C2\C(=O)NC(=O)N(Cc3ccccc3)C2=O)c2ccccc21 | n | n
O=C1C2CCCCC2C(=O)N1c1nc2ccccc2s1 (stereo unspecified) | n | n
CCn1c2ccccc2c2cc(CN3CCN(Cc4ccc(OC)cc4)CC3)ccc21 | n | n
COc1ccc(Br)cc1CN1CCN(S(=O)(=O)c2ccc(Cl)cc2)CC1 | n | n
O=C(/C=C/c1ccccc1)Nc1nnc(-c2ccccc2)s1 | n | n
Clc1ccccc1N1CCN(c2ncnc3c2cnn3-c2ccccc2)CC1 | n | n
O=C(COC(=O)c1cc2ccccc2s1)Nc1cccc2ccccc12 | n | n
COc1ccc(/C=C2/N=C(c3ccc(Br)cc3)OC2=O)cc1 | n | 1.21
CCOc1ccccc1NC(=O)c1c(NC(=O)Cc2ccccc2)sc2c1CCCCC2 | n | n
CN(C)c1ccc(/C=C/C(=O)c2cccc([N+](=O)[O-])c2)cc1 | n | n
COc1ccc(/C(N)=N\OC(=O)c2cccc([N+](=O)[O-])c2C)cc1OC | n | n
COc1ccc(/C=C2N=C(/C=C/c3ccccc3)OC/2=O)cc1 | n | 0.721
O=C(NCCCN1CCOCC1)c1cccc(Cl)c1 | n | 0.75
COc1ccc(NC(=O)c2cnn3c2NC(c2ccco2)CC3C(F)(F)F)c(OC)c1 (stereo unspecified) | n | n
Cc1nc2ccccc2n1S(=O)(=O)c1ccc(Br)cc1 | n | n
COc1ccc(C(=O)c2c(N)c(C#N)c(C)n2-c2ccccc2)cc1 | n | n
COc1ccc(/C=C/C(=O)N2CCC(C)CC2)cc1Br | n | 0.62
Cc1ccc(NC2=C(Cl)C(=O)N(Cc3ccccc3)C2=O)cc1C | n | n
O=C(c1cc2n(n1)C(C(F)(F)F)CC(c1ccc(Cl)cc1)N2)N1CCN(c2ccccc2)CC1 (stereo unspecified) | n | n
S=C(NNc1nc2ccccc2s1)NC1CCCCC1 | n | 0.74
COc1ccc(S(=O)(=O)N2CCN(C(=O)c3cccs3)CC2)cc1 | n | 0.69
COCCNC(=O)c1cc2n(n1)C(C(F)(F)F)CC(c1ccc(F)cc1)N2 (stereo unspecified) | n | n
COC(=O)C(=Cc1cc(Br)c(OCc2ccc([N+](=O)[O-])cc2)c(OC)c1)C(=O)OC | n | 0.75
SMILES | NS3h inh CB | Cy5 interf NS3h
COc1ccc(N=Cc2ccc(O)c(OC)c2)cc1 | n | 0.8
CCOc1ccc(C(=O)Nc2ccc(NC(=O)CC)cc2)cc1Cl | n | 0.73
CCCOc1ccc(/C=N\N=C/c2ccc(OCCC)cc2)cc1 | n | n
COc1cccc(NC(=O)CSc2nc3ccccc3o2)c1 | n | 0.666
CC1CCN(Cc2c(O)ccc3ccccc23)CC1 | n | n
Cc1sc(NC(=O)c2ccc(F)cc2)c(C(=O)O)c1C | n | 0.7
COc1ccc(NC(=O)c2cnn3c2NC(c2ccccc2)CC3C(F)(F)F)cc1OC (stereo unspecified) | n | 0.73
COc1ccc(C2=N/C(=C/c3ccc([N+](=O)[O-])cc3)C(=O)N2c2ccc(O)cc2)cc1 | n | 0.79
O=C(Nc1cc(Cl)cc(Cl)c1)C(c1ccccc1)c1ccccc1 | n | n
COCC(=O)Nc1nc2ccccc2s1 | n | 0.67
COc1ccccc1C(=O)Nc1ccc(I)cc1Cl | n | n
O=c1oc(-c2ccccc2)nc2sc3c(c12)CCCC3 | n | 0.69
O=C1C=CC(=O)N1c1ccccc1SC(F)(F)F | 45 | 0.79
Cc1ccc(S(=O)(=O)N2CCN(C3CC4CCC3C4)CC2)cc1 (stereo unspecified) | n | n
Cc1ccc(OCCOc2cccc(/C=C3/SC(=S)N(C)C3=O)c2)cc1C | n | n
CCOC(=O)c1ccccc1NC(=O)c1ccccc1 | n | n
O=C(/C=C/c1ccccc1Cl)Nc1ccccc1[N+](=O)[O-] | 41 | n
Cc1cccn2c(=O)c(/C=C3\SC(=S)N(Cc4ccccc4)C3=O)c(NCCCn3ccnc3)nc12 | n | 0.59
Cc1ccc(C2CC(C(F)(F)F)n3ncc(C(=O)N4CCSCC4)c3N2)cc1 (stereo unspecified) | n | 0.49
Cc1cc(C)c(NC(=O)C(C)Sc2nc3ccccc3s2)c(C)c1 (stereo unspecified) | n | n
Cc1nc2sc3c(c2c2nncn12)CCCC3 | n | 0.66
CCN(CC)c1ccc(NC(=O)c2ccc(Br)cc2)cc1 | n | n
CCN(CC)C(=S)SC1CC(=O)N(c2ccccc2)C1=O (stereo unspecified) | n | n
COc1ccc(C)cc1NC(=O)Cc1ccccc1[N+](=O)[O-] | n | n
CC1=C(C(=O)Nc2cccc(Cl)c2)C(c2ccc(F)cc2)NC(=S)N1 (stereo unspecified) | n | n
SMILES | NS3h inh CB | Cy5 interf NS3h
COC(=O)C1=C(C)N(c2ccc(C)cc2)/C(=C\c2ccc(OCC(N)=O)cc2)C1=O | n | n
CCOc1cc(/C=C2/SC(=S)N(CC)C2=O)ccc1OCc1ccc(Cl)c(Cl)c1 | n | n
CN(C)/C=C/C=C1\CC(=O)N(c2ccccc2)C1=O | n | n
CCc1cccc(C)c1NC(=O)c1cc(OC)c(OC)cc1[N+](=O)[O-] | n | n
O=C(NCc1ccco1)c1cnn2c(-c3ccccc3)cc(-c3ccccc3)nc12 | n | n
Cc1cccc(C2=N/C(=C/c3ccc([N+](=O)[O-])cc3)C(=O)N2c2ccc(O)cc2)c1 | n | n
O=C(Nc1ccc(-c2cnc(-c3ccc(NC(=O)c4ccccc4)cc3)nc2)cc1)c1ccccc1 | n | n
Cc1ccc(N2C(=O)CC(Sc3ncccn3)C2=O)cc1 (stereo unspecified) | n | n
O=C(COc1cccc([N+](=O)[O-])c1)Nc1cccc(-c2nc3ccccc3[nH]2)c1 | n | n
COC(=O)c1ccccc1NC(=O)COc1ccc(Br)cc1 | n | n
COC(=O)c1cc(NC(=O)c2cc(Br)ccc2OC)cc(C(=O)OC)c1 | n | n
COc1ccc(-c2cc(C(F)(F)F)n3nc(C(=O)Nc4ccccc4C(F)(F)F)cc3n2)cc1 | n | n
Cc1ccc(N2C(=O)/C(=C/c3cc(C)n(C)c3C)C(=O)NC2=S)cc1 | n | n
COC(=O)c1ccc(C(=O)OC)c(NC(=O)CC(c2ccccc2)c2ccccc2)c1 | n | 0.745
C=CCc1c(C)nc2cc(-c3cccc(F)c3)[nH]n2c1=O | n | 1.2
O=C1C=C(Nc2ccc(Cl)cc2)CN1 | n | n
O=c1c2ccccc2nc(/C=C/c2ccc3c(c2)OCO3)n1-c1ccc2ccccc2c1 | n | n
CCOC(=O)c1c(C)[nH]c(C=C2C(=O)C=Cc3ccccc32)c1O | n | 0.43
CC(C)COc1ccc(C(=O)Nc2cccc3ccccc23)cc1 | n | n
O=c1[nH]c(=O)n(Cc2ccccc2)c(O)c1C=C1C=CC=N1 | n | 0.767
O=C1c2ccccc2C(=O)C1(Nc1ccc(F)cc1)c1ccccc1 | n | n
O=C1NC(=O)N(c2cccc(F)c2)C(=O)/C1=C/c1ccc(O)c(Cl)c1 | n | n
Cc1ccccc1NC(=O)CSc1ccccc1 | n | n
Cc1c(Br)c([N+](=O)[O-])nn1CC(=O)N1CCc2ccccc2C1 | n | 0.56
Cc1ccc(C2CC(C(F)(F)F)n3nc(C(=O)Nc4ccc(F)cc4F)cc3N2)cc1 (stereo unspecified) | n | 0.57
